# Laboratory results taken from PubChem BioAssay (EPA / NIEHS).
# Inconclusive results are not listed. Activity calls are given as the source filed them. How the source made its calls: active means hit-call score of the fitted dose curve at least 0.9, where 1 is the maximum; inconclusive means response in the unintended direction; inactive means score below 0.9.
# Target: Estrogen receptor (Homo sapiens) + Estrogen receptor beta (Homo sapiens) (UniProt P03372+Q92731)
# Assay: OT_ER_ERaERb_0480: Odyssey Thera (OT) 8-hour HEK293T Protein-Complementation Assay for Estrogen Receptor-alpha/-beta Heterodimer (AID 2283352)
# Description: OT_ER_ERaERb_0480 is a cell-based assay that uses HEK293T, a human kidney cell line, with measurements taken at 8 hours after chemical dosing in a 384-well plate.OT_ER_ERaERb_0480 is one of one assay component(s) measured or calculated from the OT_ER_ERaERb_0480 assay. It is designed to make measurements of protein fragment complementation, a form of binding reporter, as detected with fluorescence intensity signals by Protein-fragment Complementation technology.Data from the assay component OT_ER_ERaERb_0480 was analyzed into 1 assay endpoint. This assay endpoint, OT_ER_ERaERb_0480, was analyzed in the positive analysis fitting direction relative to DMSO as the negative control and baseline of activity. Using a type of binding reporter, measures of receptor for gain-of-signal activity can be used to understand the binding at the pathway-level as they relate to the gene ESR1 and ESR2. Furthermore, this assay endpoint can be referred to as a primary readout, because the performed assay has only produced 1 assay endpoint. To generalize the intended target to other relatable targets, this assay endpoint is annotated to the nuclear receptor intended target family, where the subfamily is steroidal.
# Protein-fragment complementation assay, or PCA, is a method for the identification and quantification of protein-protein interactions. In the PCA, the proteins of interest ("bait" and "prey") are each covalently linked to fragments of a third protein (e.g. DHFR, which acts as a "reporter"). Interaction between the bait and the prey proteins brings the fragments of the reporter protein in close proximity to allow them to form a functional reporter protein whose activity can be measured. […] Fluorescent signal in the basal state of the assay is very low and is primarily punctuate and cytoplasmic. Modulation of this assay is quantified as an increase in mean fluorescence intensity in the nucleus (for agonists) or in the nucleus and cytoplasm (antagonists) relative to vehicle controls, and can be quantified on a high content imaging device or a laser scanning cytometer. The latter instrument is favored for this assay because of the rapid mode of data acquisition, the ability to acquire data from the entire cell population in a well (as opposed to a fraction of the well on the high content devices) and the larger dynamic range typically achieved with this instrument. To assess sensitivity of the ER alpha/ER beta LBD assay to ligand, cells were treated with the ER agonist 17- beta-estradiol (E2) in 10-point concentration- response format for 8 hours and monitored response on a laser scanning plate cytometer (Acumen eX3; TTP Lab Tech).
# Sequence of Estrogen receptor (Homo sapiens) + Estrogen receptor beta (Homo sapiens) (P03372 whole entry, looked up): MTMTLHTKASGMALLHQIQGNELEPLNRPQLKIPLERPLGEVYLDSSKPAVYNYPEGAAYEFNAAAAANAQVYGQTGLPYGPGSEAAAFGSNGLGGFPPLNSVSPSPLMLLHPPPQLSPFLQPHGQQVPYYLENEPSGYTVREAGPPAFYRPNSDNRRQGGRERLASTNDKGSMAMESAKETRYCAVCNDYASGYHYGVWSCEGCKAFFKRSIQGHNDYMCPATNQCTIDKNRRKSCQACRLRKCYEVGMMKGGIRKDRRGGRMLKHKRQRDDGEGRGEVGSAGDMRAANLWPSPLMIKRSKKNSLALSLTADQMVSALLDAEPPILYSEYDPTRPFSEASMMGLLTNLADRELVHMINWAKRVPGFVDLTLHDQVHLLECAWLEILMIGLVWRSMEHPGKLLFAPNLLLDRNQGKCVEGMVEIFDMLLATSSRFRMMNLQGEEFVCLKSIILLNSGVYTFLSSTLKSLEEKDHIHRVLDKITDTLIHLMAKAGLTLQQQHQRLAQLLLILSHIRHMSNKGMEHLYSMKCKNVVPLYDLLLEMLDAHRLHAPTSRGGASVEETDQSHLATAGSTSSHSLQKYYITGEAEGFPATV
# Sequence of Estrogen receptor (Homo sapiens) + Estrogen receptor beta (Homo sapiens) (Q92731 whole entry, looked up): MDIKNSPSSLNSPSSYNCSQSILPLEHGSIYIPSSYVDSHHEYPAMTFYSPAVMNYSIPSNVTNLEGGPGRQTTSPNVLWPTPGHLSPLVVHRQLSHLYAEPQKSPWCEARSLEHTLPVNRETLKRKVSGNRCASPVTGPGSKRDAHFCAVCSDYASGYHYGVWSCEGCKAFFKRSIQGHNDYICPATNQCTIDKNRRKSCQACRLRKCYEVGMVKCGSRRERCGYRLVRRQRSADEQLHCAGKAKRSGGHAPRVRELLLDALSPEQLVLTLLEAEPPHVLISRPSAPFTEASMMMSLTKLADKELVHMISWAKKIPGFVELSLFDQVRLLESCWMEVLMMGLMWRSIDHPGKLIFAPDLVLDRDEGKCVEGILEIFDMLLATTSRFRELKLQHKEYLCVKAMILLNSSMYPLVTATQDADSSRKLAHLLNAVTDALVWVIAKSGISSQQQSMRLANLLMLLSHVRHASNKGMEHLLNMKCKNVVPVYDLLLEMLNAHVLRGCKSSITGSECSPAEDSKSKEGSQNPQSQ
row,SMILES,outcome
1,C[C@@H](Oc1ccc(CNC(=O)c2cccnc2Oc2ccc3c(c2)OCO3)c(F)c1)C(=O)O,inactive
2,C=CCc1cc(S(=O)(=O)c2ccc(O)c(CC=C)c2)ccc1O,inactive
3,Cc1nccn1-c1ccc(Sc2cccc(C3(C(N)=O)CCOCC3)c2)cc1,inactive
4,CC(C)CCCCCCOC(=O)C1CCCCC1C(=O)OCCCCCCC(C)C (stereo not given),inactive
5,CCc1ccc(O)c(C(C)(C)C)c1,inactive
6,NNC(=O)c1ccncc1,inactive
7,CNC(C)=O,inactive
8,NC(=O)N(O)[C@@H]1COc2cc(OCc3ccccc3)ccc21,inactive
9,OCCOCCOCCO,inactive
10,CCCCCCCC/C=C\CCCCCCCC(=O)OC[C@@H](O)[C@H]1OC[C@H](O)[C@H]1O,inactive
11,O=C(O)c1ccc2c(c1)nc(C(=O)NC1CCN(C3CC3)CC1)n2Cc1cc(-c2ccc(Cl)s2)on1,inactive
12,CCn1nc(C)c2c1C(=O)NCC(c1ccc(O)cc1)=N2,inactive
13,OCC(CO)(CO)CO,inactive
14,CCc1cccc(CC)c1N,inactive
15,Cc1ccc(S(=O)(=O)NC(=O)NN2CCCCCC2)cc1,inactive
16,COc1cc2c(c(OC)c1OC)-c1ccc(OC)c(=O)cc1[C@@H](NC(C)=O)CC2,inactive
17,CCCCCCCCCCCCCCO,inactive
18,NC(=O)N1c2ccccc2C=Cc2ccccc21,inactive
19,CC[C@H](C)C(=O)O[C@H]1C[C@H](O)C=C2C=C[C@H](C)[C@H](CC[C@@H](O)C[C@@H](O)CC(=O)O)[C@H]21,inactive
20,Cc1nc(-c2ccccn2)ncc1C(=O)Nn1cc(C)c2cc(F)ccc21,inactive

row,SMILES,outcome
1,CCCOc1ccc(S(=O)(=O)N2CCN(CC)CC2)cc1-c1nc2c(CC)n(Cc3ccccn3)nc2c(=O)[nH]1,inactive
2,CCCc1ccccc1,inactive
3,CCN(CC)C(=S)SSC(=S)N(CC)CC,inactive
4,CC(C)CC(C)O (stereo not given),inactive
5,CCCCN1C(=O)[C@@H]([C@H](O)C2CCCCC2)NC(=O)C12CCN(Cc1ccc(Oc3ccc(C(=O)O)cc3)cc1)CC2,inactive
6,CCCCCCCC1CCC(=O)O1 (stereo not given),inactive
7,Cc1ncc([C@@H](CCCCCCc2ccc3c(n2)NCCC3)CC(=O)O)cn1,inactive
8,CCCCCCCCCC,inactive
9,OCc1ccccc1,inactive
10,Cc1cccc(O)c1C,inactive
11,OC(CCl)CCl,inactive
12,CCCCCCCCCCCCCCCCOS(=O)(=O)O,inactive
13,Cn1cc[nH]c1=S,inactive
14,OC[C@H]1O[C@@H]2O[C@H]3[C@H](O)[C@@H](O)[C@@H](O[C@H]4[C@H](O)[C@@H](O)[C@@H](O[C@H]5[C@H](O)[C@@H](O)[C@@H](O[C@H]6[C@H](O)[C@@H](O)[C@@H](O[C@H]7[C@H](O)[C@@H](O)[C@@H](O[C@H]1[C@H](O)[C@H]2O)O[C@@H]7CO)O[C@@H]6CO)O[C@@H]5CO)O[C@@H]4CO)O[C@@H]3CO,inactive
15,O=S1(=O)CCCO1,inactive
16,NC(N)=O,inactive
17,c1ccc2c(c1)-c1cccc3c1c-2cc1ccccc13,inactive
18,NC(=O)NN=Cc1ccc([N+](=O)[O-])o1,inactive
19,CC(C)C(=O)Nc1ccc([N+](=O)[O-])c(C(F)(F)F)c1,inactive
20,COCc1nnc(-c2ccc[n+]([O-])c2)n1-c1c(Cl)c(Cl)cc2[nH]c(=O)c(=O)[nH]c12,inactive
